Hits are enriched below; roughly 8.3% of the tested compounds scored in any of these assays.
FBPA Giardia inh – inhibitors of Giardia lamblia fructose-1,6-bisphosphate aldolase; purified Giardia FBPA; Potency, µM (titrated, usually from 59.6 µM), actives largely listed as inhibitors; actives 0.71% (n = 290,000); AID 2451; note: nearly all actives have a fitted effect of over 55% in size
Target sequence (A8B2U2 whole entry, looked up): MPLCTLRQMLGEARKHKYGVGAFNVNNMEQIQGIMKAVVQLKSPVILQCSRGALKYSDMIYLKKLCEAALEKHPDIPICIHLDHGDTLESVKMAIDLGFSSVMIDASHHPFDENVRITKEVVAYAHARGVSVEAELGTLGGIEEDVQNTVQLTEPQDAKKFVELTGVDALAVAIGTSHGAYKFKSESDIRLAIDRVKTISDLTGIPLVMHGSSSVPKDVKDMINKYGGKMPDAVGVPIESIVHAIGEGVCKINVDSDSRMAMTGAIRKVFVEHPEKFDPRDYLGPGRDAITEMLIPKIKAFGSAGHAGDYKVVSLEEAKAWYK
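40 nM FBPA preincubated 10 min at RT with compound (up to 57.5 uM final), then substrate plus GAPDH/TPI/NAD/arsenate coupling and diaphorase/resazurin added. Fluorescence read after 20 min at RT, 525/598 nm.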
MARV entry inh – inhibitors of Marburg virus binding or cell entry. Potency, µM (top dose mostly 37.8 µM), usual class: inhibitors. actives 1.8% (n = 300,000). Marburg virus pseudotyped entry inhibition, cell reporter; calls by dose curve; tested in HEK293 cells
HCMV inh – inhibitors of human cytomegalovirus. HFF cells, HCMV-luciferase reporter, 72 h; stronger effect = lower value. activity change, negative = inhibition, % at 57.5 µM. actives 4.5% (n = 410,000). AID 1259415; in the data active = activity change below about -60%; inconclusive = no clear call, values can overlap the other calls; inactive = above about -39%
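Steps: HFFs plated, 16 h 37C; compounds added; HCMV-luciferase added to MOI 1 PFU/cell; 72 h 37C; OneGlo reagent, 5 min room temperature; luminescence read, normalized to controls.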
Lassa entry inh – inhibitors of Lassa virus binding or cell entry. Potency, µM (titrated, usually from 37.9 µM), actives largely listed as inhibitors. AID 540256. Lassa virus pseudotype entry inhibition, cell reporter. actives 1.2% (n = 300,000); calls by dose curve; tested in HEK293 cells; note: nearly all actives have a fitted effect of over 50% in size
FMDV antiviral – blocks foot and mouth disease virus. FMDV antiviral cell-based qHTS. Potency, µM (top dose mostly 57.9 µM), most hits filed as inhibitors. actives 1.2% (n = 410,000). AID 1159524; calls by dose curve; tested in HEK293T cells; note: read-out not given here; nearly all actives have a fitted effect of over 45% in size
HCV inh – HCV inhibition; AID 651820; actives 3.4% (n = 340,000); Potency, µM (doses to about 41.8 µM), actives largely listed as inhibitors; Huh7.5.1 HCVcc-Cre infection, luciferase reporter, 44 h
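1,000 cells/well; 4 h culture; + compound; + HCVcc-Cre (~0.5 moi); 44 h; luciferase substrate, RT 15 min; read 15 sec.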
Hits are given with their value; n = inactive; u = inconclusive; x = no result shown; ! = not active in a repeat; [ ] = dose if it differs, or a comment. Unless noted, calls come from the whole dose curve; as a rule, active = well fitted curve in the direction sought with a large enough effect; inconclusive = small, poorly fitted or top-dose-only effect, or another doubt; inactive = no such curve, though single readings can be large; an effect the other way counts as inactive or inconclusive.

SMILES	FBPA Giardia inh	MARV entry inh	HCMV inh	Lassa entry inh	FMDV antiviral	HCV inh
O=C(N/N=C/c1ccc(F)cc1)c1cc(-c2ccc3c(c2)OCO3)n[nH]1	n	n	n	8.91µM	n	u
O=S(=O)(NCCc1nnc2ccc(SCc3c(F)cccc3Cl)nn12)c1ccccc1	x	x	n	n	n	x
COc1ccc(Oc2c(C(F)(F)F)oc3c(CN4CCCC(C)C4)c(O)ccc3c2=O)cc1 (centres undefined)	x	n	-61	n	n	x
COc1ccc(OC)c(CN2CCN(CCCc3ccccc3)C(CCO)C2)c1 (centres undefined)	n	x	-102	x	n	n
O=C1CC(N(CCc2ccccc2)C(=S)Nc2cc(Cl)ccc2Cl)C(=O)N1c1c(Cl)cccc1Cl (centres undefined)	n	13µM	n	u	n	u
CCOC(=O)N1CCN(C(=O)c2ccccc2NC(=O)COc2ccccc2)CC1	x	n	-60	n	u	u
S=C(Nc1ccccc1)N1CCOCCOCCN(C(=S)Nc2ccccc2)CCOCCOCC1	n	5.6µM	n	n	n	n
CCOc1ccc(CSC2=NCCN2)cc1[N+](=O)[O-]	n	4µM	n	u	n	n
COc1ccc(C2CC(c3cccc(F)c3)=NN2c2ccc(S(N)(=O)=O)cc2)cc1 (centres undefined)	x	n	n	x	u	u
Cc1ccc(NCc2ccc(O)c3ncccc23)cc1C	n	u	-79.4	u	n	u
C=Cc1ccc(CSc2nnc(C)n3c2cc2occc23)cc1	x	x	n	n	n	x
COc1cccc(-c2nc(-c3ccc(NC(=O)Cc4ccccc4OC)cc3)no2)c1	n	n	x	n	n	6.3µM
CCNc1ncc2nc(C)c(=O)n(C3CC3)c2n1	n	x	x	x	n	x
Cc1ccc(OCC(=O)Nc2cccc(-c3nnc(-c4ccccc4)o3)c2)c(C)c1	n	n	n	u	n	u
O=C(Nc1ccccc1Br)C1CCN(S(=O)(=O)c2cccs2)CC1	x	u	-74.8	n	n	n
COc1ccc(-c2nc(-c3ccccn3)ncc2S(C)(=O)=O)cc1	n	n	-61	n	n	n
COc1cc(NC(=O)c2cc(-c3cccc(O)c3)on2)cc(OC)c1OC	n	x	n	x	u	11.2µM
Cc1ccc(S(=O)(=O)N[C@H](C(=O)OCC(=O)N2N=C(c3ccc(Cl)cc3)CC2c2ccco2)C(C)C)cc1 (some centres undefined)	n	u	n	u	n	13µM
COc1cccc(CC2(CO)CCCN(Cc3c(C)cc(C)cc3-n3cccn3)C2)c1 (centres undefined)	n	x	-68.8	x	n	u
O=C(CSC1=NCCS1)Nc1ccnc2ccccc12	n	n	-73.3	n	x	u
CC(Oc1ccc(C(=O)c2ccccc2)cc1)C(=O)Nc1ccc(S(N)(=O)=O)cc1 (centres undefined)	n	u	-68	n	n	u
CC(C)C[C@H]1CNC(=S)N1C[C@H]1CCCN1C[C@H](Cc1ccc(O)cc1)N1C[C@H](Cc2ccccc2)N(CCc2ccccc2)C1=S	x	x	n	x	n	x
CCOc1cc(/C=N/Nc2nc(=O)[nH]nc2C)ccc1O	u	n	n	n	n	n
CCCCCCn1c(SCC(=O)Nc2cc(C)on2)nc2ccccc2c1=O	n	u	-62.9	u	n	u
Cc1ccc(-n2nc(C)c3c(C)c(CCC(=O)NCC4CCCO4)c(=O)n(C)c32)cc1 (centres undefined)	x	x	n	x	u	n
SMILES	FBPA Giardia inh	MARV entry inh	HCMV inh	Lassa entry inh	FMDV antiviral	HCV inh
CCn1cc(CN(C)C(=O)/C=C/c2ccc([N+](=O)[O-])cc2)c(C)n1	n	n	n	n	n	n
CCOCC(=O)Nc1nc2ccc(C)cc2s1	n	n	n	11.2µM	n	n
NCCC[C@@H](CC(=O)N[C@@H]1CCCC[C@H]1C(=O)N[C@H](CC(=O)N[C@@H](CCC(=O)O)CC(=O)O)Cc1c[nH]c2ccccc12)NC(=O)C[C@H](Cc1c[nH]c2ccccc12)NC(=O)[C@@H]1CCCC[C@H]1N	n	x	x	x	x	x
COc1cccc(Oc2cn[nH]c2-c2ccc(O)cc2O)c1	u	u	n	n	x	u
CCOC(=O)CNC(=O)C1c2ccccc2C(=O)N(c2ccc(OC)cc2)C1c1ccc(OC)cc1 (centres undefined)	n	n	n	u	n	n
Cc1ccc(OCC(=O)NC(=S)Nc2cccc(NC(=O)c3ccc(Cl)cc3Cl)c2)cc1	n	n	-72.6	n	n	n
CCC1CCCCN1c1nc(-c2ccncc2)nc2ccccc12 (centres undefined)	n	9.2µM	u	u	u	11µM
Cc1cc(C)c2oc(C(=O)Nc3nnc(C(C)C)s3)cc(=O)c2c1	n	n	-66	n	n	n
CC(=O)N1CCSc2ccc(S(=O)(=O)NCCc3cccc(C)c3)cc21	x	u	u	n	n	u
Cc1nc2[nH]c(=S)[nH]c2c(=O)[nH]1	x	n	-64.0	n	n	n
CNc1ccc2ncc(-c3ccc(OC)c(OC)c3)n2n1	x	x	-83	x	n	x
O=C(Nc1nccs1)c1cccc(S(=O)(=O)N2CCOCC2)c1	n	n	n	n	n	n
COc1ccc(CNC(=O)c2csc(N3CCN(CCc4ccccc4)C3=O)n2)cc1OC	x	x	-85.9	x	x	x
COC(=O)C1=C(C)N(Cc2cccc(C(F)(F)F)c2)C(=NCc2ccc3c(c2)OCO3)NC1c1ccc(F)cc1 (centres undefined)	x	x	-85	x	x	x
CC1CCc2c(sc3nc(C(C)(C)C)nc(N4CCN(C(=O)CCl)CC4)c23)C1 (centres undefined)	n	u	-102.6	u	20µM	u
N[C@H](C(=O)O)[C@H](Cc1ccccc1)C(=O)O	x	n	x	n	x	x
COC(=O)N1C(=O)[C@](CC(C)C)(c2ccccc2)N1C(=O)OC	n	x	n	x	35.5µM	n[8.37 µM]
CC(=O)c1ccc(Nc2nc3c(S(=O)(=O)c4ccccc4)nnn3c3ccc(Cl)cc23)cc1	x	u	n	x	n	x
Cc1[nH]c(=O)n(C(C)(C)C)c(=O)c1Cl	n	x	x	x	x	x
CCNc1nc(NCc2ccc(F)cc2)c2cnn(C)c2n1	x	x	u	n	u	x
Cc1ccccc1-c1nn2c(=O)cc(CN3CCN(C(=O)c4ccccc4Br)CC3)nc2s1	x	x	n	u	n	x
Cc1nn(C)c(C)c1N1C(=O)c2cccc3c(Br)ccc(c23)C1=O	n	n	-73.7	n	u	u
COc1ccc(/C=C2\CCc3ccccc3C2=O)cc1O	n	11µM	n	u	u	n
CCOc1ccc(C2NC(=O)c3n[nH]c(C)c32)cc1 (centres undefined)	n	x	n	x	n	n
CCOC(=O)/C=C1\NC(C)(C)CC2=C1CC(O)=C(OC)C2	x	n	x	x	x	x
NC(CSSCC(N)C(=O)O)C(=O)O (centres undefined)	n	x	x	x	x	x
CS(=O)(=O)Nc1ccc(C2=NN(C(=O)CCCC(=O)O)C(c3cccs3)C2)cc1 (centres undefined)	n	n	-84	n	n	n
CCc1nc(N2CCCCC2C)c2oc3ccccc3c2n1 (centres undefined)	n	18µM	n	u	u	u
CC[C@H](C)[C@@H](NC(=O)O[C@@H]1Cc2cc(OC)ccc2O[C@H]1c1cccc(OC)c1)C(=O)OC	n	x	x	x	x	x
CCC(C)(C)n1nnnc1C(c1cccc(C#N)c1)N1CCN(c2cc(C)ccc2C)CC1 (centres undefined)	n	2.91µM	n	u	n	n

Screening data (PubChem)
